For eight molecules, outcome and AC50 results are on record in PubChem BioAssay (EPA / NIEHS).

A short description of assay [1]: ATG_PPRE_CIS: Attagene CIS-FACTORIAL HepG2 Assay for human Peroxisome Proliferator-activated Response Element (PPRE) (AID 2282958). The following applies: HepG2 PPRE cis-element reporter, Attagene transcription factor profiling; actives raise or lower the signal. The essentials: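 Transcript-level reporter induction in transfected HepG2 cells after 24 h chemical exposure, quantified by fluorescence from RT-PCR products separated by capillary electrophoresis.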

A short description of assay [2]: ATG_RORE_CIS: Attagene CIS-FACTORIAL HepG2 Assay for human RAR-related Orphan Receptor Element (RORE) (AID 2282959). The following applies: HepG2 Attagene cis-factorial RORE reporter, mRNA; actives raise or lower the signal. Summed up:
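Multiplexed reporter assay measuring mRNA induction from a cis promoter element in transiently transfected HepG2 cells after 24 h treatment. Detection via RT-PCR and capillary electrophoresis fluorescence; DMSO serves as baseline.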

A short description of assay [3]: ATG_Sox_CIS: Attagene CIS-FACTORIAL HepG2 Assay for human SRY-box transcription factor (SOX) (AID 2282960). The following applies: HepG2 Attagene cis-factorial SOX reporter, mRNA; actives raise or lower the signal. Summed up:
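Cells were transfected with reporter constructs under cis-regulatory promoters, then exposed to chemicals for 24 h. Reporter transcripts were quantified by fluorescence after RT-PCR and capillary electrophoresis; activity was fitted in both directions against DMSO.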

Assay [4] addresses Transcription factor Sp1 (Homo sapiens) (UniProt P08047). In words: ATG_Sp1_CIS: Attagene CIS-FACTORIAL HepG2 Assay for human Specificity Protein 1 (Sp1) (AID 2282961). The following applies: HepG2 Sp1 cis-reporter transcription, actives raise or lower the signal. Summed up:
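Measures mRNA induction of an Sp1-linked reporter in HepG2 cells 24 h post-dosing. Multiplexed reporters read by RT-PCR and capillary electrophoresis; DMSO serves as negative control and baseline.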

Assay [5] is described as follows: ATG_SREBP_CIS: Attagene CIS-FACTORIAL HepG2 Assay for human Sterol Regulatory Element Binding (SREBP) (AID 2282962). The following applies: HepG2 Attagene cis-factorial SREBP reporter, mRNA; actives raise or lower the signal. The essentials:
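Twenty-four hours after chemical dosing of transfected HepG2 cultures, reporter RNA was converted to cDNA, amplified, end-labelled with 6-FAM and resolved by capillary electrophoresis. Responses were fitted relative to DMSO.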

Assay [6] concerns the target Signal transducer and activator of transcription 3 (Homo sapiens) (UniProt P40763). The assay can be described thus: ATG_STAT3_CIS: Attagene CIS-FACTORIAL HepG2 Assay for human Signal Transducer and Activator of Transcription 3 (STAT3) (AID 2282963). The following applies: HepG2, Attagene cis-factorial STAT3 reporter transcription; actives raise or lower the signal. The essentials:
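Values derive from bidirectional fits relative to DMSO of reporter mRNA levels, measured by RT-PCR with capillary electrophoresis, in HepG2 cells carrying transiently transfected cis-regulated reporter units and exposed 24 h.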

Assay [7] in a line: ATG_TA_CIS: Attagene CIS-FACTORIAL HepG2 Assay for human TA Basal Promoter (AID 2282964). The following applies: HepG2 Attagene CIS-factorial TA basal promoter reporter; actives raise or lower the signal. Summed up:
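HepG2 cells transiently transfected with multiple reporter units under cis promoter elements, reporting endogenous transcription factor activity; this endpoint tracks the TA basal promoter as background control. Reporter mRNA after 24 h dosing measured by RT-PCR/capillary electrophoresis; bidirectional fits versus DMSO.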

Assay [8] in a line: ATG_TCF_b_cat_CIS: Attagene CIS-FACTORIAL HepG2 Assay for human T-Cell-Factor with beta-catenin (TCF/b-cat) (AID 2282965). The following applies: HepG2 TCF/beta-catenin cis-reporter transcription, actives raise or lower the signal. The essentials: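 Cells of the HepG2 line carry transiently transfected reporter units whose promoters respond to endogenous factors. Twenty-four hours post-dosing, reporter mRNA induction is measured by fluorescent RT-PCR and capillary electrophoresis, with DMSO as baseline.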

Assay [9] is described as follows: ATG_TAL_CIS: Attagene CIS-FACTORIAL HepG2 Assay for human TAL Basal Promoter (AID 2282966).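 Also: background control endpoint measuring basal TAL promoter reporter mRNA not a specific factor.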 The following applies: HepG2 Attagene cis-factorial TAL promoter reporter; actives raise or lower the signal. The essentials: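 HepG2 cells transiently transfected with multiplexed cis-promoter reporter units, dosed 24 h. Reporter mRNA quantified by RT-PCR, 6-FAM labelling, HpaI digestion and capillary electrophoresis; TAL basal promoter serves as background control, fitted bidirectionally versus DMSO.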

The nature of assay [10]: ATG_TGFb_CIS: Attagene CIS-FACTORIAL HepG2 Assay for human Transforming Growth Factor (TGF) (AID 2282967). The following applies: HepG2 Attagene CIS TGFb reporter, mRNA transcription; actives raise or lower the signal. The essentials: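 HepG2 cells transiently transfected with cis-promoter-driven multiple reporter units measure endogenous TF activity; reporter mRNA quantified at 24 h by RT-PCR, FAM labeling, HpaI digestion and capillary electrophoresis. Bidirectional fit vs DMSO.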

A short description of assay [11]: ATG_VDRE_CIS: Attagene CIS-FACTORIAL HepG2 Assay for human Vitamin D Receptor Element (VDRE) (AID 2282968). The following applies: HepG2 VDRE cis-reporter transcription, actives raise or lower the signal. The essentials: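 Cell-based multiplexed reporter format in human liver HepG2 cells, 24 h post-dose. Fluorescence from capillary electrophoresis of reporter cDNA gives the signal, with DMSO as negative control and baseline.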

For assay [12], the target named is Nuclear receptor subfamily 1 group I member 3 (Homo sapiens) (UniProt Q14994). The assay can be described thus: ATG_CAR_TRANS: Attagene TRANS-FACTORIAL HepG2 Assay for human Constitutive Androstane Receptor (CAR) (AID 2282969; active = hit-call score of the fitted dose curve at least 0.9, where 1 is the maximum;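 also: activators raise reporter mRNA above DMSO so AC50 marks induction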). The following applies: HepG2 Attagene TRANS-FACTORIAL CAR reporter. The essentials: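 HepG2 cells transiently transfected with GAL4-UAS reporter units; TRANS format reads activity of exogenous chimeric NR-Gal4 protein. After 24 h dosing, reporter mRNA quantified by RT-PCR, 6-FAM labelling and capillary electrophoresis; gain of signal fitted against DMSO.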

The target in assay [13] is X-box-binding protein 1 (Homo sapiens) (UniProt P17861). The assay can be described thus: ATG_Xbp1_CIS: Attagene CIS-FACTORIAL HepG2 Assay for human X-box Binding Protein 1 (XBP1) (AID 2282972). The following applies: HepG2 XBP1 cis-element reporter, Attagene multiplex; actives raise or lower the signal. The essentials:
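After a 24-hour chemical exposure of HepG2 cells carrying cis-regulated reporters, reporter mRNA levels are assessed. Quantification uses RT-PCR, 6-FAM labelling and capillary electrophoresis. Gain- or loss-of-signal is fitted against DMSO.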

Assay [14] addresses Estrogen-related receptor gamma (Homo sapiens) (UniProt P62508). In words: ATG_ERRg_TRANS: Attagene TRANS-FACTORIAL HepG2 Assay for human Estrogen-Related Receptor gamma (ERRg) (AID 2282977; active = hit-call score of the fitted dose curve at least 0.9, where 1 is the maximum;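 also: hits increase reporter signal over DMSO so potencies reflect activators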). The following applies: HepG2 Attagene TRANS reporter, ERRg transactivation. The essentials: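 Transient HepG2 transfectants, 24 h compound exposure, GAL4-UAS reporter mRNA by RT-PCR/6-FAM labelling/capillary electrophoresis; positive direction vs DMSO.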

Assay [15] has as its target Glucocorticoid receptor (Homo sapiens) (UniProt P04150). The assay can be described thus: ATG_GR_TRANS: Attagene TRANS-FACTORIAL HepG2 Assay for human Glucocorticoid Receptor (GR) (AID 2282978; active = hit-call score of the fitted dose curve at least 0.9, where 1 is the maximum;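 also: activators score as hits since higher reporter transcript over DMSO is fitted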). The following applies: HepG2 Attagene TRANS GR reporter, mRNA transcription. The essentials:
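Multiplexed TRANS reporter system, HepG2; 24 h exposure; RNA → oligo(dT) RT → reporter-specific PCR → 6-FAM primer extension → HpaI cut → CE fluorescence. Gain-of-signal vs DMSO.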

Assay [16] has as its target Bile acid receptor (Homo sapiens) (UniProt Q96RI1). The assay can be described thus: ATG_FXR_TRANS: Attagene TRANS-FACTORIAL HepG2 Assay for Farnesoid X Receptor (FXR) (AID 2282979; active = hit-call score of the fitted dose curve at least 0.9, where 1 is the maximum;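 also: hits raise reporter mRNA above DMSO so AC50 marks FXR activation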). The following applies: HepG2 Attagene TRANS FXR-GAL4 reporter transcription. Summed up:
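HepG2 cells were transiently transfected with GAL4-UAS reporters driven by chimeric NR-Gal4 proteins and dosed for 24 h. Reporter mRNA was quantified by RT-PCR, fluorescent labelling, HpaI digestion and capillary electrophoresis, with gain of signal scored versus DMSO.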

The target of assay [17] is Steroid hormone receptor ERR1 (Homo sapiens) (UniProt P11474). In words: ATG_ERRa_TRANS: Attagene TRANS-FACTORIAL HepG2 Assay for human Estrogen-Related Receptor alpha (ERRa) (AID 2282971; active = hit-call score of the fitted dose curve at least 0.9, where 1 is the maximum). The following applies: HepG2 Attagene TRANS reporter, ERRa transactivation. The essentials: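 HepG2 cells transiently transfected with GAL4-UAS reporter units and chimeric NR-Gal4 constructs; after 24 hour compound incubation, reporter mRNA quantified by RT-PCR, fluorescent labelling and capillary electrophoresis, gain of signal versus DMSO.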

Assay [18] in a line: ATG_M_19_TRANS: Attagene TRANS-FACTORIAL HepG2 Assay for M19 Transcription Factor (Internal Marker) (AID 2282974; active = hit-call score of the fitted dose curve at least 0.9, where 1 is the maximum). The following applies: HepG2 Attagene TRANS-FACTORIAL M19 internal marker reporter. Summed up:
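After transfection of HepG2 with GAL4-UAS-driven reporter constructs, cells are dosed for 24 h. Total RNA is reverse-transcribed, reporter sequences PCR-amplified and labelled, then HpaI-digested and sized by capillary electrophoresis.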

The nature of assay [19]: ATG_GAL4_TRANS: Attagene TRANS-FACTORIAL HepG2 Assay for GAL4 (Internal Marker) (AID 2282976; active = hit-call score of the fitted dose curve at least 0.9, where 1 is the maximum). The following applies: HepG2 Attagene TRANS GAL4 internal marker reporter. Summed up:
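Background-control readout: GAL4-UAS reporter transcript in transiently transfected HepG2 cells after 24 h compound exposure. Measured by RT-PCR, 6-FAM primer extension, HpaI digest and capillary electrophoresis; gain-of-signal fit versus DMSO.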

The structures appear in SMILES notation. Records with an inconclusive call do not appear. Calls of active or inactive are those of the source. The calls were made as follows, unless noted: active = hit-call score of the fitted dose curve at least 0.9, where 1 is the maximum; inactive = score below 0.9.

Sequence of Steroid hormone receptor ERR1 (Homo sapiens) (P11474 whole entry, looked up, the tested form may be a part): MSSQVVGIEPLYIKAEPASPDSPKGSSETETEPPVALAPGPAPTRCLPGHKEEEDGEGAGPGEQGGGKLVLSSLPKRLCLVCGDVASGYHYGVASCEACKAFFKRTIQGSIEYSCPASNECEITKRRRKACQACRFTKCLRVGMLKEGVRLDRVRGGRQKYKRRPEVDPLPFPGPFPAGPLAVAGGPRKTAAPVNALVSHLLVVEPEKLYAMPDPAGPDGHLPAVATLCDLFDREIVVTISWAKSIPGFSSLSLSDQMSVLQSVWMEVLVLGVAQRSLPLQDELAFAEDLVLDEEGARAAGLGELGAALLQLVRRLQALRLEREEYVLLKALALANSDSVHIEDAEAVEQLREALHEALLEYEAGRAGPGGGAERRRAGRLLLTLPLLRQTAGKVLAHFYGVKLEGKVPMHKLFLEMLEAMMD
Sequence of Estrogen-related receptor gamma (Homo sapiens) (P62508 whole entry, looked up, the tested form may be a part): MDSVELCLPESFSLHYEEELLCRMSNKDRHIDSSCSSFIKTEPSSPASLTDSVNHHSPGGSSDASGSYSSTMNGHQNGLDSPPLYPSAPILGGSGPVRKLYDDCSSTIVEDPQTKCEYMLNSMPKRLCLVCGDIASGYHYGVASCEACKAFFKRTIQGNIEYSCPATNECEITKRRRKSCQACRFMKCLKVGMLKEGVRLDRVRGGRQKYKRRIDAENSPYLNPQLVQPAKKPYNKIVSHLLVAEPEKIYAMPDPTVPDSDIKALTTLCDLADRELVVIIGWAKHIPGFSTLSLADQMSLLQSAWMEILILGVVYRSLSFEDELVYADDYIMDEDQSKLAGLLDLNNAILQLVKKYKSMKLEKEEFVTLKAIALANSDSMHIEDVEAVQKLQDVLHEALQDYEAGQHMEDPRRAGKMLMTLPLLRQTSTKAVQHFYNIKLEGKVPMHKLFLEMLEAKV
Sequence of Signal transducer and activator of transcription 3 (Homo sapiens) (P40763 whole entry, looked up): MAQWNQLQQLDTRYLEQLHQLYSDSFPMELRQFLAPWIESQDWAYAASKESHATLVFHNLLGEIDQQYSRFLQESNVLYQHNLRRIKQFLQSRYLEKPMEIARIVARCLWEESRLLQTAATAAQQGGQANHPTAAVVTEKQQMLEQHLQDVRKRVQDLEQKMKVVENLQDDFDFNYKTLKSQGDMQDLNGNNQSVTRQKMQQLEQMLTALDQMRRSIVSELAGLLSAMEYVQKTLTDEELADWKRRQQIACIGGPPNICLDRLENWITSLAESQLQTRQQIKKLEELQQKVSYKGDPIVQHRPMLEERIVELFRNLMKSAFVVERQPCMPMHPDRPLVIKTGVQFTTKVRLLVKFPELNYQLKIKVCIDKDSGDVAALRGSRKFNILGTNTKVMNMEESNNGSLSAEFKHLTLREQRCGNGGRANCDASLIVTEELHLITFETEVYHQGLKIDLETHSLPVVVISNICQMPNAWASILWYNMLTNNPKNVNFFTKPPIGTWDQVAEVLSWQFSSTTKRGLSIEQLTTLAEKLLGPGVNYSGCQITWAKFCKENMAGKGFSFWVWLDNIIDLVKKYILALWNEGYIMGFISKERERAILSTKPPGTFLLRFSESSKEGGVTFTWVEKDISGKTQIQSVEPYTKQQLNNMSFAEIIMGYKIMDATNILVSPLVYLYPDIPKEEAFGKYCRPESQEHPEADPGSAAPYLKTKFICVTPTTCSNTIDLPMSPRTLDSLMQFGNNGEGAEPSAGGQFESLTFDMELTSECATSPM
Sequence of X-box-binding protein 1 (Homo sapiens) (P17861 whole entry, looked up): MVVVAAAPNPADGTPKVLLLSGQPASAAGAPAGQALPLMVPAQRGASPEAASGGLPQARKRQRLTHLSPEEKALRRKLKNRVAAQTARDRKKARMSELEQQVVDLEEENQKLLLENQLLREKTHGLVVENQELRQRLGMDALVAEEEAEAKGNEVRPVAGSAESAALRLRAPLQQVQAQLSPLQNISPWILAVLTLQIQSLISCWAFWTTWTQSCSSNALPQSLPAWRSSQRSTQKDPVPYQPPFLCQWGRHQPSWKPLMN
Sequence of Bile acid receptor (Homo sapiens) (Q96RI1 whole entry, looked up, the tested form may be a part): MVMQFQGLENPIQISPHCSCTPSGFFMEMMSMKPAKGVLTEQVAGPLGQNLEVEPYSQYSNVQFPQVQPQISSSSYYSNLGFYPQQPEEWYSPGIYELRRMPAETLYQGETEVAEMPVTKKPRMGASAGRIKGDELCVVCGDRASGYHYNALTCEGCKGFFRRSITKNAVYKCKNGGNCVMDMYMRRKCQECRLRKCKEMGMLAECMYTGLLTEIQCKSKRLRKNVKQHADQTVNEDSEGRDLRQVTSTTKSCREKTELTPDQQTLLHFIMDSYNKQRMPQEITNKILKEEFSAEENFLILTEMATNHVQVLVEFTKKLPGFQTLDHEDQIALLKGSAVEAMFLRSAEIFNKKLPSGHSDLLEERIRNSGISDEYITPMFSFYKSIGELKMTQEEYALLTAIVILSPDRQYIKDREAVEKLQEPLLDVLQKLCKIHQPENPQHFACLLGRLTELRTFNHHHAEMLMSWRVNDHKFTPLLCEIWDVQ
Sequence of Nuclear receptor subfamily 1 group I member 3 (Homo sapiens) (Q14994 whole entry, looked up, the tested form may be a part): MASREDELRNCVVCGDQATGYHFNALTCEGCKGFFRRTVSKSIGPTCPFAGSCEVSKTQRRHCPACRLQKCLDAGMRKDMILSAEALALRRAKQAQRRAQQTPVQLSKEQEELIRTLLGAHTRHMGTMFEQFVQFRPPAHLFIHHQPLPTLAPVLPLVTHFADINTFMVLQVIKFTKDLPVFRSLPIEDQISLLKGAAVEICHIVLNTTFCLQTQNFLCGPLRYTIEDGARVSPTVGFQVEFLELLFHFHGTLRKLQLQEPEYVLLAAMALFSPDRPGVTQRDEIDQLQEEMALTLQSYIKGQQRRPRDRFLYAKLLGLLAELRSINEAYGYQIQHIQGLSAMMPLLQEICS
Sequence of Transcription factor Sp1 (Homo sapiens) (P08047 whole entry, looked up): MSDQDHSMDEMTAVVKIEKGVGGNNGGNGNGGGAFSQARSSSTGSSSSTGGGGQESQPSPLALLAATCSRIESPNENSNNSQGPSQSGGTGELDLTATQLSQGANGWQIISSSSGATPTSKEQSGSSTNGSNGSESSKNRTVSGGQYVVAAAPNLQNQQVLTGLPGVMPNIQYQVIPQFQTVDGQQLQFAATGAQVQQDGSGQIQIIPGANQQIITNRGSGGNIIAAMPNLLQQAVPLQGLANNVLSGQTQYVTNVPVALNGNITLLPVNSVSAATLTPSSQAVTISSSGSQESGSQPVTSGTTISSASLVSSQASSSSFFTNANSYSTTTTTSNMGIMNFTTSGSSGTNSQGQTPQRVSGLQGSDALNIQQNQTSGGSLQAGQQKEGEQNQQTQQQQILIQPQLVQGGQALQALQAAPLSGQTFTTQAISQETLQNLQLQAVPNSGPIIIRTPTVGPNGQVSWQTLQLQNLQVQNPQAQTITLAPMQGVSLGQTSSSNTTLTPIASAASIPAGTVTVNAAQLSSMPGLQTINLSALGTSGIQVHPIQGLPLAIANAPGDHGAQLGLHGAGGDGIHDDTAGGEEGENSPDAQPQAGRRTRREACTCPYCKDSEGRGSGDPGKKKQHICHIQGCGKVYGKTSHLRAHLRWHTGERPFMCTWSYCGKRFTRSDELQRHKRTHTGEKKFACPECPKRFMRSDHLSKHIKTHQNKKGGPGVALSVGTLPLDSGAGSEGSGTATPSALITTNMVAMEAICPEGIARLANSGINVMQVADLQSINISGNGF
Sequence of Glucocorticoid receptor (Homo sapiens) (P04150 whole entry, looked up): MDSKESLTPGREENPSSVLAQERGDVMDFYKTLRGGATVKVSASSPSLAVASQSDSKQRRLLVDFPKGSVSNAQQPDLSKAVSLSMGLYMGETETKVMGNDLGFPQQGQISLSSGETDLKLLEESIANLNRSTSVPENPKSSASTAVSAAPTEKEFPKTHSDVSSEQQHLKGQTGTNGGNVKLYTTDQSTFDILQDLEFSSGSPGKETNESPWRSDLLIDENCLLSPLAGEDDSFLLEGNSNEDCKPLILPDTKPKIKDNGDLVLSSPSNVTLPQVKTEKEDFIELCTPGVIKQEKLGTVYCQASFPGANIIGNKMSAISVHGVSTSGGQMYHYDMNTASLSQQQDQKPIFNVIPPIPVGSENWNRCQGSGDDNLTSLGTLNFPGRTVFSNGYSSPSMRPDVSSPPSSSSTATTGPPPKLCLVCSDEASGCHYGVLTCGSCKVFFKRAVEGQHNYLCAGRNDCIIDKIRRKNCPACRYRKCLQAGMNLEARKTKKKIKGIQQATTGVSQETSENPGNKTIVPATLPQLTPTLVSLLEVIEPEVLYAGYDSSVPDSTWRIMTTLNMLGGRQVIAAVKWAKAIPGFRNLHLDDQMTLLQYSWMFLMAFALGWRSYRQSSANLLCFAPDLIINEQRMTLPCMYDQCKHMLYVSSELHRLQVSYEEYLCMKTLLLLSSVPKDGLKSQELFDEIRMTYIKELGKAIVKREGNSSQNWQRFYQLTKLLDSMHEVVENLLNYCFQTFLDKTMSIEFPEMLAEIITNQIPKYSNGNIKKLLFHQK

As for `O=C(O)CN(CC(=O)O)CC(=O)O`, the outcome in assay [1], in assay [2], in assay [3], in assay [4], in assay [5] and in assay [6] was inactive. Further, the result in [7], in [8], in assay [9], in assay [10], in [11] and in [12] was inactive. The molecule was called inactive in assay [13], in assay [14], in assay [15] and in [16].
Turning to `CC(C)c1cccc(C(C)C)c1`, the call in [1], in assay [2], in assay [3], in assay [4], in assay [5] and in [6] was inactive. In addition, the outcome in [7], in assay [8], in [9], in assay [10], in assay [11] and in assay [17] was inactive. Also, the result in [18] was inactive.
In the case of `C/C=C/C=C/C(=O)O`, the molecule was called inactive in [1], in [2], in [3], in [4], in assay [5] and in assay [6]. For the same molecule, the outcome in assay [7], in [8], in [9], in [10], in [11] and in assay [12] was inactive. In addition, the result in assay [18] and in assay [19] was inactive.
Consider `S=c1[nH]c2ccccc2s1`, for which the half-maximal activity concentration (AC50) (as a rule, the concentration at which the activity in the assay is half-maximal) in assay [1] was 28.5 µM (active); in [4], 42.5 µM (active); in [5], 59 µM (active); in [6], 63.2 µM (active). Also, the call in [2], in [3], in [7], in assay [8], in [9] and in assay [10] was inactive. Further, the call in [11], in assay [12], in [13], in assay [19], in assay [14] and in assay [15] was inactive.
As for `O=C(Oc1ccccc1)c1cccc(C(=O)Oc2ccccc2)c1`, the AC50 in assay [1] is 104 µM (active). For the same molecule, the molecule was classed as inactive in assay [2], in assay [3], in assay [4], in assay [5], in assay [6] and in assay [7]. Also, the result in assay [8], in assay [9], in assay [10], in [11], in [13] and in assay [18] was inactive. For the same molecule, the molecule was called inactive in assay [19], in assay [15] and in [16].
Regarding `CCCC(=O)O`, the call in [1], in assay [2], in assay [3], in assay [4], in assay [5] and in assay [6] was inactive. Further, the result in assay [7], in assay [8], in assay [9], in [10], in assay [11] and in assay [12] was inactive. Moreover, the call in assay [17], in assay [13], in [18] and in assay [14] was inactive.
For `NC=O`, the outcome in [1], in [2], in [3], in assay [4], in assay [6] and in assay [7] was inactive. Moreover, the molecule was classed as inactive in assay [8], in [9], in assay [10], in assay [11] and in assay [14].
Consider `CC(COCC(C)OC(=O)c1ccccc1)OC(=O)c1ccccc1` (stereo not drawn), for which the result in [1], in assay [2], in assay [3], in assay [4], in [6] and in assay [7] was inactive. Moreover, the molecule was classed as inactive in assay [8], in [9], in assay [10], in assay [11], in [12] and in assay [17]. For the same molecule, the call in assay [13], in assay [14], in [15] and in assay [16] was inactive.
